Compound activity from PubChem BioAssay.
Tg IFNy HTS – inhibitors of Toxoplasma gondii growth with IFN-gamma; activity change, negative = inhibition, % (test concentration not listed); AID 1259416; actives 3.8% (n = 69,000); Toxoplasma gondii growth in IFN-gamma-treated host cells; stronger effect = lower value; in the data active = activity change below about -70%, passing the limit was not always enough;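 also: host cells are HeLa cells infected with Toxoplasma gondii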
Starred values were filed as active, the others as inactive; i = inactive; ! = not active in a repeat. This excerpt belongs to a sample that is enriched for hits.

SMILES | Tg IFNy HTS
CCOC(=O)CN1CCC2(CC(C(=O)NCc3ccc(F)cc3)=NO2)C1 (stereo not drawn) | 0.8
CCC(NC(=O)c1cn[nH]c1-c1ccccc1)c1ccnn1C (stereo not drawn) | 4.7
COc1ccc(-c2[nH]ncc2CNC(=O)c2ccc(N3CCOCC3)cc2)cc1 | 7.4
Cc1ccc(C(=O)N2CCC3(CC2)Nc2ccc(C)c(C)c2-n2cccc23)cc1 | -2.1
CCOc1ccc(-c2cc3c(=O)n(Cc4nc(-c5ccc(OCC)c(OC)c5)oc4C)ccn3n2)cc1 | 137.7
CCN(Cc1nc(COC)no1)C(=O)c1cccnc1N1CCOCC1 | -19.2
COc1cccc(CNC(=O)N2CCc3nc(-c4ccccc4)sc3C2)c1 | 32.7
O=C(Cn1ncc2c(N3CCCCCC3)ncnc21)NCc1ccc(F)c(Cl)c1 | 3.3
COc1ccc(OCC(=O)N2CCC3(CC2)Nc2cc(OC)ccc2-n2cccc23)cc1 | 18.3
CCOc1ccc(NC(=O)Nc2ccc(-c3nc(-c4ccc(C)cc4)co3)cc2)cc1 | 61.8
C=CCOc1ccc(CNc2ccc3[nH]c(=O)[nH]c3c2)cc1OC | -8.6
CSc1ccc(C2c3[nH]c4ccccc4c3CCN2C(=O)C2CC2)cc1 (stereo not drawn) | 73.7
O=C(NCc1nc(-c2ccncc2)n[nH]1)c1cccs1 | -93.9*
Nc1cccc(-c2nnc(/C=C/c3ccc(OC(F)(F)F)cc3)o2)c1 | -53.9
Cc1ccsc1C(=O)N1CCc2nc(N3CCOCC3)nc(NC(C)C)c2C1 | -20.4
CCN(CC)c1ncnc2c1cnn2CC(=O)NCc1cccc(OC)c1 | 84.1
COc1ccccc1-n1c(SCc2ccncc2)nc2cccnc21 | 7.8
Cc1[nH]c(-c2ccc(F)cc2)nc1C(=O)O | -34.4
COc1cc2oc(-c3ccc(O)cc3)cc(=O)c2c(OC)c1O | -82.4*
CCCc1cc(CNC(=O)c2cc(-c3cccs3)nn2C)on1 | -14.6
CC(c1ccc(-c2ccc3nc(C4CC4)cc(C(=O)O)c3c2)cc1)N1CCOCC1 (stereo not drawn) | 4.4
O=C(c1ccc2onc(-c3coc(-c4ccc(F)cc4)n3)c2c1)N1CCCO1 | -12.7
CO[C@@H]1CN(C)C(=O)c2cc(NC(=O)C3CCCCC3)ccc2OC[C@@H](C)N(Cc2cccnc2)C[C@H]1C | 0.8
OC(c1ccccc1)C1CCN(CCc2ccccc2)CC1 (stereo not drawn) | 17.6
O=C1NN=CC1CCCNC(=S)Nc1cccc(C(F)(F)F)c1 (stereo not drawn) | 13.5
SMILES | Tg IFNy HTS
Cc1ccc(C)c(NC(=O)c2nnn(Cc3nc(-c4ccc(OC(C)C)cc4)oc3C)c2C)c1 | 11.0
CO[C@H]1CN(C)C(=O)c2ccc(NC(=O)Nc3cc(F)ccc3F)cc2OC[C@@H](C)N(C(=O)c2ccccn2)C[C@@H]1C | -88.3*
CC(C)c1nc2ccc(NC(=O)CCn3cnnn3)cc2s1 | 3.4
Cc1ccc(-c2cc(-c3ccccc3)nc(-c3ccccc3)c2)cc1 | -68.9
O=C1CCc2cc(S(=O)(=O)Nc3ccc(Cl)cc3)cc3c2N1CC3 | -17.0
COc1cc(C(=O)OCCCN2CCCN(CCCOC(=O)c3cc(OC)c(OC)c(OC)c3)CC2)cc(OC)c1OC | -7.4
CN1C(=O)CCc2cc(NS(=O)(=O)c3ccc(Cl)c(Cl)c3)ccc21 | -87.4*
CCOc1ccc(-c2nc(Cn3ccn4nc(-c5ccc(C)cc5)cc4c3=O)c(C)o2)cc1 | 21.4
C=CCn1c(=O)c(C(=O)Nc2cccc(OC)c2)c(O)c2ccccc21 | 119.2
CCc1ccccc1NS(=O)(=O)c1cc2c3c(c1)CCN3C(=O)CC2 | -52.2
CCCC1CCC2(C)c3[nH]c4ccccc4c3CCCN2C1 (stereo not drawn) | -13.5
Cc1ccc2[nH]cc(CCNC(=O)C3CCN(c4ccc(N5CCCCC5)nn4)CC3)c2c1 | 40.8
CCN1c2cc(C)ccc2-n2cccc2C12CCN(C(=O)Nc1cc(C)cc(C)c1)CC2 | -28.2
CCN1C(=O)CCc2cc(NS(=O)(=O)c3ccc(C)c(Cl)c3)ccc21 | -83.2*
O=C1CCCc2c1[nH]c1ccc(-c3ccccc3CO)cc21 | -74.8*
CCCC(NC(=O)c1c(C)oc2ccc(O)cc12)c1ccc2c(c1)OCCO2 (stereo not drawn) | -51.3
CC(NC1CSCCSC1)c1nc(-c2ccccn2)no1 (stereo not drawn) | 7.1
Clc1ccc(C(Cn2ccnc2)OCc2ccc(Sc3ccccc3)cc2)c(Cl)c1 (stereo not drawn) | -78.2*
CCN(CC)CCOC(=O)C1(C2CCCCC2)CCCCC1 | -9.9
COc1cc(C(=O)ON=C2C3CC4CC(C3)CC2C4)cc(OC)c1OC | -106.0*
CC(C)CN1CCC(CNC(=O)c2ccc(-c3cccc(CO)c3)nc2)C1 (stereo not drawn) | -6.0
Cc1ccc(-c2coc(-c3ccc(NC(=O)Nc4ccccc4)cc3)n2)c(C)c1 | 0.7
Cc1ccc(C)c(OC(C)C(=O)NCCCc2nn[nH]n2)c1 (stereo not drawn) | -7.1
CN(C)c1ccc(CNC(=O)Cn2ncc3c(N4CCCCC4)ncnc32)cc1 | 31.2
COC(=O)c1sccc1NN=C1c2cc(OC)ccc2-c2ccc(OC)cc21 | -0.5
SMILES | Tg IFNy HTS
Cc1ncsc1-c1cc(CN2CCC(NC(=O)Cc3cccnc3)CC2)n(C)n1 | -17.0
c1ccc(CN2CCC(Cn3ccnc3C3CC3)C2)cc1 (stereo not drawn) | 2.5
CCC/C=C/c1ccccc1C(=O)NCC | -3.1
CCN1c2cc(C)ccc2-n2cccc2C12CCN(C(=O)Nc1ccccc1C(F)(F)F)CC2 | 108.2
Cc1ccc(S(=O)(=O)Nc2ccc3c(c2)C(=O)N([C@H](C)CO)C[C@@H](C)[C@@H](CN(C)Cc2ccc(C(F)(F)F)cc2)O3)cc1 | 7.6
O=C(O)COc1ccccc1CN1CCCC2(C1)C(=O)Nc1ccccc12 (stereo not drawn) | -2.9
Cc1cc(C)n(C)c(=O)c1C(=O)N1CCN(C(=O)C2CCCO2)CC1 (stereo not drawn) | -2.7
CNCCC=C1c2ccccc2CCc2ccccc21 | -87.9*!
Cc1cnc(-n2cnnc2)c(-c2ccc3c(c2)OCCO3)c1 | 3.2
C[C@@H]1CN([C@H](C)CO)S(=O)(=O)c2ccc(C#CC3(O)CCCC3)cc2O[C@@H]1CN(C)C(=O)Nc1cccc(F)c1 | -98.7*
c1ccc(-c2cc(CNc3ccccc3N3CCOCC3)c3nnnn3c2)cc1 | 19.8
CCNC(=O)[C@@H]1C[C@H](N)CN1C(=O)c1cccnc1SC | -6.8
O=C(c1cn[nH]n1)N1CCCC(c2nnc3ccccn23)C1 (stereo not drawn) | 7.9
Cc1ccccc1C1CCCN1C(=O)Cn1nc(C(F)(F)F)cc1C (stereo not drawn) | 164.6
COC(=O)Cn1c(-c2ccccc2)cn2c3c(=O)n(C)c(=O)n(C)c3nc12 | -7.8
Cc1cccc(Nc2nc(C(=O)NCc3ccc(C)o3)nc3ccccc23)c1 | -51.0
CC(=O)N1CCS(=O)(=O)[C@@H]2CCN(S(=O)(=O)c3ccccc3C)CC[C@@H]21 | 2.9
CCOc1ccc(S(=O)(=O)N(C)Cc2nc(-c3ccc(C)cc3)oc2C)cc1 | 3.0
CCCCN(C)C(=O)c1cc(-c2cnc(N3CCOCC3)nc2)cn1CC1CC1 | -67.0
CN(C)S(=O)(=O)c1ccc2c(c1)cc(C(=O)N1CCCC1)n2Cc1ccncc1 | 25.2
COc1cc([C@@H]2c3cc4c(cc3[C@@H](O[C@@H]3O[C@@H]5CO[C@@H](c6cccs6)O[C@H]5[C@H](O)[C@H]3O)[C@H]3COC(=O)[C@H]23)OCO4)cc(OC)c1O | -71.2*
O=C(Cn1ncc2c(N3CCN(c4ccccn4)CC3)ncnc21)NCc1ccc(F)cc1 | -99.9*
O=C(Nc1cc(C(F)(F)F)cc(C(F)(F)F)c1)NC1CCc2ccccc2O1 (stereo not drawn) | -82.1*
O=C(NCc1coc(-c2ccccc2)n1)c1cccc2ccnn12 | -79.8*
